# Measured values reported in PubChem BioAssay.
# Assay: small-molecule microarray binders of probe aWnt5a, primary screen, biochemical, biotinylated probe, 635/667 nm fluorescence (AID 1113);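 also: score merges 667 nm fluorescence intensity with signal-to-noise per printed feature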
# Settings: higher = more signal
row,Compound,composite z-score
1,Cc1ccc(S[C@]2(C(=O)NC(C)C)CC(=O)N(C3Cc4ccccc4C3)[C@@H]2c2ccc(CO)cc2)cc1,-0.098
2,[N-]=[N+]=NCc1ccccc1C[C@]1(C(N)=O)N=C(c2ccc(OCCCO)cc2)O[C@H]1c1ccccc1CN=[N+]=[N-],0.0286
3,C[N+](C)(C)CCCC[C@@H]1NC(=O)[C@H]2C[C@@H](C(=O)NCc3ccc(F)cc3)[C@@H](c3cccc(OCCO)c3)N2C1=O,-0.0522
4,C=CCC(OC(C)=O)[C@@H]1[C@@H](N(Cc2ccc(-c3ccccc3)cc2)C(=O)c2ccc(-c3ccccc3)cc2)c2cc(OCCCO)ccc2N1C(=O)Cc1ccc(OC)cc1 (stereo partly specified),0.164
5,CO[C@@H]1COC(=O)CC=C[C@@H](C)[C@H](OC)COC(=O)CC=C[C@H]1C,-0.24
6,O=C(NCc1ccccc1)[C@@]1(CCS(=O)(=O)c2ccccc2)COC(c2ccc(OCCCO)cc2)=N1,0.111
7,C=C(CCCC)/C(=C/C[C@@H](OC(=O)c1ccncc1)c1cccc(OCCO)c1)c1cc(C(=O)OC)ccc1OC,-0.143
8,CC(C)[Si]1(C(C)C)OCc2cc(C3CC3)nc(-c3ccccc3)c21,-0.15
9,C=CCOC(=O)[C@@H]1[C@H]2C(=O)O[C@H](c3ccccc3)[C@H](c3ccccc3)N2[C@H](c2ccc(OCCOC(=O)[C@H]3C[C@H]4C(=O)N[C@@H](CCCCNC(C)=O)C(=O)N4[C@H]3c3ccc(O)cc3)cc2)[C@@]12C(=O)Nc1ccc(I)cc12,-0.104
10,CC(C)N1CC=CC23O[C@@H]4/C=C\CCCOC(=O)C4[C@H]2C(=O)N(CCCCCO)[C@@H]3C1=O (stereo partly specified),-0.176
11,O=C1O[C@@H](c2ccccc2)[C@@H](c2ccccc2)N2[C@@H](c3ccc(OCCO)cc3)[C@]3(C(=O)Nc4ccc(C#CCCO)cc43)[C@@H](C(=O)N3CCN(c4ncccn4)CC3)[C@H]12,0.0115
12,COC(=O)[C@@]1(Cc2ccc(OC)cc2)[C@H]2c3cc(C(=O)N(C)C)n(CCc4ccc(OC)c(Br)c4)c3C[C@H]2CN1C(=O)c1ccccc1,0.36
13,CSCC[C@@H]1NC(=O)CC=C[C@@H](C)COC(=O)[C@H](CCSC)NC(=O)CC=C[C@@H](C)COC1=O,-0.168
14,CO[C@@H]1COC(=O)CC=C[C@H](C)COC(=O)[C@H](Cc2ccccc2)NC(=O)CC=C[C@H]1C,-0.288
15,CC(C)(C)OC(=O)CC[C@]1(C(=O)NCCN2CCOCC2)N=C(c2ccc(OCCCO)cc2)O[C@H]1c1ccccc1CN=[N+]=[N-],-0.0944
16,CO[C@H]1O[C@H](CO)[C@@H](OC(=O)Nc2ccc3c(c2)OCO3)[C@H](OC(=O)Nc2ccccc2)[C@@H]1OC(=O)Nc1ccccc1,0.129
17,CCc1cccc(NC(=O)O[C@H]2[C@H](OC(=O)Nc3ccccc3)[C@@H](OC(=O)Nc3ccccc3)[C@@H](OC)O[C@@H]2CO)c1,0.0267
18,CC(C)(C)OC(=O)CC[C@@]1(C(=O)NCc2ccccc2)N=C(c2ccc(OCCCO)cc2)O[C@@H]1c1ccccc1,0.0077

row,Compound,composite z-score
1,C=CCNC(=O)[C@H]1[C@@H]2C(=O)O[C@@H](c3ccccc3)[C@@H](c3ccccc3)N2[C@@H](c2ccccc2OCCO)[C@]12C(=O)N(C(=O)OCCOC)c1ccc(C#CCNC(N)=O)cc12,-0.124
2,CC(=O)NCCCC[C@@H]1NC(=O)[C@@H]2C[C@H](C(=O)NCCCCCCN(C)C)[C@H](c3ccc(O)cc3)N2C1=O,-0.201
3,CCCC=C(CCC)[C@@H](NC(=O)c1ccccc1)c1ccccc1,-0.0299
4,C=CCC(OC(C)=O)[C@@H]1[C@@H](N(Cc2ccc(-c3cccc(C(F)(F)F)c3)o2)C(=O)Cc2ccc(F)cc2)c2cc(OCCCO)ccc2N1C(=O)c1ccc(-c2ccccc2)cc1 (stereo partly specified),-0.154
5,CO[C@H]1COC(=O)[C@@H](C)NC(=O)CC=C[C@@H](C)[C@H](OC)COC(=O)CC=C[C@@H]1C,-0.202
6,COc1ccc([Si](C)(C)[C@H]2[C@H](CCO)O[C@@]3(C(=O)N(Cc4ccccc4)c4ccc(N5C(=O)c6cccc7cccc5c67)cc43)[C@@H]2C)cc1,-0.124
7,O=C/C=C/c1ccc(/C=C/c2ccccc2)cc1,-0.0585
8,O=C(CS)NCCCCCNC(=O)[C@H]1C[C@H]2C(=O)N3CCC[C@H]3C(=O)N2[C@H]1c1ccc(O)cc1,-0.197
9,CO[C@H]1COC(=O)[C@H](C)NC(=O)CC=C[C@@H](C)[C@H](NS(=O)(=O)c2ccc(C)cc2)COC(=O)CC=C[C@@H]1C,-0.137
10,O=C1C[C@@](C(=O)NC2CC2)(c2ccc([N+](=O)[O-])cc2)[C@@H](c2ccc(CO)cc2I)N1CC12CC3CC(CC(C3)C1)C2,0.0644
11,CO[C@H]1O[C@H](CO)[C@@H](OC(=O)CCc2ccccc2)[C@@H]2OC(=O)[C@H](Cc3cccc(Br)c3)C/C=C/C[C@@H](Cc3cccc(Br)c3)C(=O)O[C@@H]12,-0.0819
12,Cc1ccc(S[C@]2(C(=O)NCCCN(C)C)CC(=O)N(C3CCCCC3)[C@@H]2c2ccc(CO)cc2I)cc1,-0.0455
13,COc1cccc([C@H]2N[C@H](C(=O)O)CC[C@@H]2C)c1,-0.131
14,O=C1O[C@H](c2ccccc2)[C@H](c2ccccc2)N2[C@H]1[C@@H](C(=O)NC[C@H](O)c1ccccc1)[C@]1(C(=O)Nc3ccc(C#CC4(O)CCCCCC4)cc31)[C@H]2c1ccc(OCCO)cc1,-0.0276
15,CCCC[C@@H]1C[C@H]1[C@@H](NC(=O)c1cccs1)c1ccc(Cl)cc1,0.0095
16,Cc1ccc(N2C(=O)c3ccccc3[C@@H](C(=O)NCC(F)(F)F)[C@@H]2c2ccc(CO)cc2)nc1,-0.226
17,COCCOC(=O)N1C(=O)[C@@]2(c3cc(C#CCNC(N)=O)ccc31)[C@H](c1ccc(OCCO)cc1)N1[C@H](c3ccccc3)[C@H](c3ccccc3)OC(=O)[C@H]1[C@@H]2C(=O)Nc1nc2ccccc2s1,0.0136
18,O=C1c2ccccc2[C@](Cc2ccccc2I)(C(=O)O)[C@H](c2ccc(CO)cc2)N1C1CCCCC1,-0.0203
